This note sets out measurements from PubChem BioAssay AID504339 (National Center for Advancing Translational Sciences (NCATS), 2011).

Among all 390,000 compounds or so, about 17,000 (4.4%) were called active. Where a call stands in place of a potency, no number is given. About 8% were inconclusive and are not listed. The sample holds actives, similar compounds and a random draw of the others, so the mix is not that of the screen. The call rests on the fitted dose curve; in most records, active means well fitted inhibition curve with a large enough effect; inconclusive means small, poorly fitted or top-dose-only effect; inactive means no such curve, though single readings can be large or run the other way.
Potency means the concentration at half of the fitted maximal effect.

In the assay the target is Lysine-specific demethylase 4A (Homo sapiens) (UniProt O75164). As to the kind of experiment: qHTS Assay for Inhibitors of JMJD2A-Tudor Domain. Further: nearly all actives have a fitted effect of over 50% in size. Particulars: AlphaScreen JMJD2A-Tudor / H3K4me3 peptide binding; series mostly up to 114 µM. (In general: In qHTS, concentration-response curves come from the screen itself.)
Chain of Lysine-specific demethylase 4A (Homo sapiens) (O75164 whole entry, looked up, the tested form may be a part): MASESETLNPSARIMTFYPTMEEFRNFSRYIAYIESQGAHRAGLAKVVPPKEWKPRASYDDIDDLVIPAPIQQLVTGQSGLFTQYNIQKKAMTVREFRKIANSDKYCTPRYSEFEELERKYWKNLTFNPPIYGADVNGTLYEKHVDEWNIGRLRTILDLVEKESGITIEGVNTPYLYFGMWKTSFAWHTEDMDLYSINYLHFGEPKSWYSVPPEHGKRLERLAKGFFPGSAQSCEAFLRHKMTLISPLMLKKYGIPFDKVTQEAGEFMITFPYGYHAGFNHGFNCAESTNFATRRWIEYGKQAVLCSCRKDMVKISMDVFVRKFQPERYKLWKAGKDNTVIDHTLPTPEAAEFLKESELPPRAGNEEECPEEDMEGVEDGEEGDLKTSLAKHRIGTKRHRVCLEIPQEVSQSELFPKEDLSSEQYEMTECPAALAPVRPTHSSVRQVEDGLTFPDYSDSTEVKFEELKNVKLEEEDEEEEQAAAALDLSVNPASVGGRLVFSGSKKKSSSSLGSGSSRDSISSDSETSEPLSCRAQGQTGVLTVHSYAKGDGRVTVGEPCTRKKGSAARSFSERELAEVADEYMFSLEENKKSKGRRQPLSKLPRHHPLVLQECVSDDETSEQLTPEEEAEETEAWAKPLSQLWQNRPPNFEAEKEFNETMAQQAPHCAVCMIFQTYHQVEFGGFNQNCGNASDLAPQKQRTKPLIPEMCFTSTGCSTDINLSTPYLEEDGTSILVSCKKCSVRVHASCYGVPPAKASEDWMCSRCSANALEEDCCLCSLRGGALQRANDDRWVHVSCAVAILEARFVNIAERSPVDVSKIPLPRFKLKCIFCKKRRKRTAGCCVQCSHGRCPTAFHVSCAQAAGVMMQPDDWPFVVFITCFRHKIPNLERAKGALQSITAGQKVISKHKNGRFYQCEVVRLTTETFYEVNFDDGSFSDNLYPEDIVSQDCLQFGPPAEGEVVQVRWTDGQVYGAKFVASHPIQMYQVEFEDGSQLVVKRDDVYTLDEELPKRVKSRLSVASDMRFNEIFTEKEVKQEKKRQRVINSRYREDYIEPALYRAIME
As to `O=C(COc1ccccc1[N+](=O)[O-])NC1CC1`, the Potency entry is “inactive”.

In the case of `Cc1cc(N2CCN(c3cccc(C(F)(F)F)c3)CC2)n2nc(-c3ccccc3)nc2n1`, the Potency entry was “inactive”.

Regarding `Cc1noc2ncnc(NCc3ccccc3Cl)c12`, the Potency entry is “inactive”.

In the case of `CCn1c(C)c(C)c2cc(C(=O)N3CCN(c4cccc(C)c4C)CC3)ccc21`, the Potency is 31.6 µM (active).

For `CCN(CC)S(=O)(=O)c1ccc2c(c1)N(CC(=O)NCC(C)c1ccccc1)C(=O)CO2` (configuration not stated), the Potency entry was “inactive”.

Turning to `Cn1c(CC2Sc3ccccc3NC2=O)nnc1SCC(=O)c1ccc(Cl)cc1` (configuration not stated), the Potency was 25.1 µM (active).

With `CCOc1ccccc1NC(=O)CSc1ncc(S(=O)(=O)c2ccc(C(C)(C)C)cc2)c(=O)[nH]1`, the Potency result was “inactive”.

With `CCOc1ccc(CCNC(=O)c2c(C)oc3ncn(C)c(=O)c23)cc1`, the Potency result was “inactive”.

Consider `CC(=O)N1CCCc2cc(S(=O)(=O)N3CCC(C(=O)NCc4ccc(C)cc4)CC3)ccc21`, for which the Potency result is “inactive”.

`CCN(CC)CCCSc1nc2ccccc2s1`: the Potency was 28.2 µM (active).

Consider `COCCn1c(SCC(=O)c2cc(C)ccc2C)nc2cc(C(=O)NC3CCCC3)ccc2c1=O`, for which the Potency result is “inactive”.

Consider `O=C1CN(C(=O)Nc2ccccc2C(F)(F)F)C(c2ccccc2)c2c(sc3c2CCCC3)N1` (configuration not stated), for which the Potency result is “inactive”.

Take `CCN1CCN(C(=O)N[C@@H](C(=O)N[C@@H]2C(=O)N3C(C(=O)O)=C(CSc4nnnn4C)CS[C@H]23)c2ccc(O)cc2)C(=O)C1=O`: the Potency result was “inactive”.

As for `COc1ccc(S(=O)(=O)N2CCN(c3ccc(F)cc3)CC2)cc1-c1noc(C)n1`, the Potency result was “inactive”.

`CCOC(=O)C(Sc1ncc(C#N)c(N)n1)C(C)C` (configuration not stated): the Potency was 44.7 µM (active).

As for `O=c1ccc2c(-c3ccccc3S(=O)(=O)O)c3ccc(O)c(O)c3oc-2c1O`, the Potency is 0.708 µM (active).

For `Cc1ccc(S(=O)(=O)CC(=O)NC(C)c2ccccc2)cc1` (configuration not stated), the Potency entry is “inactive”.

Turning to `Cc1ccc(Nc2nc(Cl)c(C=O)s2)cc1`, the Potency result is “inactive”.

Take `Cc1cc(/C=C2\SC(=O)N(C)C2=O)c(C)n1-c1cccc(C(=O)O)c1`: the Potency was 56.2 µM (active).

On to `C=CCn1c(SCC(=O)NC)nnc1C12CC3CC(CC(C3)C1)C2`, for which the Potency entry is “inactive”.

Regarding `COc1cccc(NC(=O)CSc2cc(=O)n(C)c3ccc(Cl)cc23)c1`, the Potency result was “inactive”.

Regarding `Cc1c(N=Nc2ccc(N(C)C)cc2)c(=O)n(-c2ccccc2)n1C`, the Potency result was “inactive”.

Turning to `COc1ccc(-c2ccc(=O)n(CC(=O)Nc3ccc(Br)cc3F)n2)cc1`, the Potency result is “inactive”.

On to `CCOc1cc(C(=O)NCCc2csc3nc(-c4ccc(C)cc4)nn23)cc(OCC)c1OCC`, for which the Potency result is “inactive”.

Take `CCCNC(=O)c1ccc(Cn2c(SCC(N)=O)nc3ccccc3c2=O)cc1`: the Potency result is “inactive”.

For `C=CC1=C(C(=O)O)N2C(=O)[C@@H](NC(=O)/C(=N/OCC(=O)O)c3csc(N)n3)[C@H]2SC1`, the Potency was 25.1 µM (active).

`CCOC(=O)c1cnc(SCC(=O)NCc2ccco2)nc1N`: the Potency entry is “inactive”.

As for `Cc1cc(NS(=O)(=O)c2ccc(NC(=O)c3ccccc3C)cc2)nc(C)n1`, the Potency entry is “inactive”.

As to `Cc1ccccc1C(=O)Nc1sc2c(c1C(=O)N1CCC(C)CC1)CCCC2`, the Potency result is “inactive”.

In the case of `O=C(O)C1CC=CC2CCN(C3CCCCC3)C(=O)C21` (configuration not stated), the Potency entry is “inactive”.

With `CCc1ccc(NC(=O)CSc2nc3c([nH]c4ccccc43)c(=O)n2-c2cccc(OC)c2)cc1`, the Potency entry is “inactive”.

`CCOC(=O)c1ccc(NC2Nc3cc(C)nn3S2)cc1` (configuration not stated): the Potency result was “inactive”.

As to `COc1ccc(N2CCN(C(=O)c3c(C)oc4nc(C)nc(N5CCCC5)c34)CC2)cc1`, the Potency entry was “inactive”.

On to `Cc1cccc(NC(=O)C2CCN(S(=O)(=O)c3c(C)noc3/C=C/c3ccco3)CC2)c1`, for which the Potency entry is “inactive”.

For the compound `O=C(NC(=S)Nc1cc(C(F)(F)F)ccc1N1CCOCC1)c1ccc(-c2cccc(Cl)c2)o1`, the Potency result is “inactive”.

Take `CCN(C(=O)COC(=O)Cc1c(F)cccc1Cl)c1c(N)n(Cc2ccccc2)c(=O)[nH]c1=O`: the Potency entry is “inactive”.

For `Cc1cc(C)cc(NS(=O)(=O)c2ccc(-c3cc(C)no3)s2)c1`, the Potency entry was “inactive”.

On to `Cc1cc2c(cc1S(=O)(=O)CCC(=O)Nc1ccc(OC(F)(F)F)cc1)OCC(=O)N2`, for which the Potency entry is “inactive”.

Turning to `Cc1ccc(C)c(NC(=O)Cn2ccn(-c3ccc(F)cc3)c(=O)c2=O)c1`, the Potency entry is “inactive”.

For `Cc1c(Br)c([N+](=O)[O-])nn1CC(=O)N1CCN(Cc2ccccc2)CC1`, the Potency result is “inactive”.

Take `CCCCN1C(=O)CCC(C(=O)O)C1c1ccc(OC)cc1` (configuration not stated): the Potency was 89.1 µM (active).

As for `O=C1CC(c2nnc(Cc3ccc(Cl)cc3)o2)CN1c1ccccc1` (configuration not stated), the Potency entry was “inactive”.

In the case of `CCOc1cccc(/C=N/NC(=S)NCCN2CCOCC2)c1O`, the Potency was 56.2 µM (active).

Regarding `S=c1[nH]nc(-c2ccncc2)n1/N=C/c1ccccc1Cl`, the Potency is 3.16 µM (active).

For the compound `CC(=O)N1CCc2c(sc(NC(=O)CCS(=O)(=O)c3ccccc3)c2C#N)C1`, the Potency result was “inactive”.

For `COc1ccc(-c2nn(CC(=O)Nc3ccccc3F)c3c2cnc2ccc(F)cc23)cc1`, the Potency result is “inactive”.

Take `COC(=O)C1=C(C)N(C(C)c2ccccc2)C(=O)/C1=C\c1ccco1` (configuration not stated): the Potency is 25.1 µM (active).

Take `Cc1ccc(S(=O)(=O)N2CCN(C)CC2)cc1`: the Potency result was “inactive”.

In the case of `COc1cc(OC)c(N(C)C(=O)c2cc3c(=O)oc4ccccc4c3s2)cc1Cl`, the Potency result is “inactive”.

`CCc1nc2c(cnn2-c2ccc(C)cc2)c(=O)n1-c1ccc(C)cc1`: the Potency result is “inactive”.

As for `CCOc1ccc2oc(=O)cc(CN3CCN(C(=O)c4ccc(F)cc4)CC3)c2c1`, the Potency entry is “inactive”.

Take `COCCCNCC(=O)Nc1sc(C)c(C)c1C(=O)OC`: the Potency is 28.2 µM (active).

On to `COCCNC(=S)Nc1cc(S(=O)(=O)N2CCOCC2)ccc1N1CCCCC1`, for which the Potency is 79.4 µM (active).

For `CCC(CO)Oc1cc(NC(=O)c2ccc(Cl)cc2)c2ncn(C(C)C)c2c1` (configuration not stated), the Potency result was “inactive”.

For the compound `O=S(=O)(c1ccc2nc(NCc3ccccc3Cl)ccc2c1)N1CCCCC1`, the Potency entry is “inactive”.

Take `COc1ccc(CCNC(=O)c2c3c(nc4ccccc24)C(=O)N(C2CCCCC2)C3)cc1OC`: the Potency result is “inactive”.

Turning to `CN(CCOc1ccc(CC2SC(=O)NC2=O)cc1)c1ccccn1` (configuration not stated), the Potency result was “inactive”.

Consider `CCCc1cc(=O)oc2c(C)c(O)c(CN3CCCCC3)cc12`, for which the Potency result is “inactive”.

Regarding `CCOc1ccccc1N(C)C(=O)c1cc2c(s1)-c1ccccc1OC2`, the Potency entry was “inactive”.

With `COc1ccc(CCN=C2SCC(=O)N2Cc2ccccc2)cc1OC`, the Potency result was “inactive”.

`Oc1ccc(Cl)cc1C1C=C(c2ccc3c(c2)OCO3)NC(c2ccc(F)c(Br)c2)N1` (configuration not stated): the Potency entry was “inactive”.

With `Cc1cccc(-n2c(SCC(N)=O)nc3c(oc4ccccc43)c2=O)c1`, the Potency result is “inactive”.
